Our source for the binding signal values is publication PMC7862700, “An all-to-all approach to the identification of sequence-specific readers for epigenetic DNA modifications on cytosine”.

Common to all, as to test: DAPPL (digital affinity profiling via proximity ligation, sequencing); 10 mM Tris-HCl pH 7.5, 50 mM NaCl, 1 mM DTT, 4% glycerol, room temperature, 30 min; GST-TFs on glutathione beads, 16-mer random dsDNA library, 0.1% formaldehyde crosslink after washing; high values mean tight binding
One experiment concerns the target T1, FEV (Homo sapiens, UniProt Q99581 1-238).
T1 sequence: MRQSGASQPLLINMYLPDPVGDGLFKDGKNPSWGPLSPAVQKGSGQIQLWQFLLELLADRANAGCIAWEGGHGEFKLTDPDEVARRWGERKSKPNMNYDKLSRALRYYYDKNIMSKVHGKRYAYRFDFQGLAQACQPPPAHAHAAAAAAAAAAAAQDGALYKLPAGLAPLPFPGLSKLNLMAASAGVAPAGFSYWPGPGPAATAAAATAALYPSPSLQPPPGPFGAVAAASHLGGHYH
The following applies: protein: recombinant; tags: N-terminal GST; dsDNA, one strand shown. The procedure, abridged:
(§1)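 After expression in yeast as GST fusions, human transcription factors were bound to glutathione beads, DNA-barcoded and mixed with a tag-only sample. The pools were incubated with 200 nmole of a 16-mer random double-stranded DNA library in Tris/NaCl/DTT/glycerol buffer (30 min, room temperature), washed and crosslinked with 0.1% formaldehyde. Proximity ligation with BsaI/T4 ligase ran for 1 h at 37 °C, before PCR amplification and sequencing on an Illumina NextSeq500. Binding signal is a hexamer's read frequency for a factor divided by its frequency for the tag-only sample.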

For a further experiment, the target named is ETV5 (Homo sapiens, UniProt P41161 1-510). The following applies: protein: recombinant; tags: N-terminal GST; dsDNA, one strand shown. In outline: as §1
A further experiment deals with HSF1 (Homo sapiens, UniProt Q00613 1-529). The following applies: protein: recombinant; tags: N-terminal GST; chain copies: 3; dsDNA, one strand shown. In outline: as §1
For another experiment, the target named is T2, SPIC (Homo sapiens, UniProt Q8N5J4 1-248).
T2 sequence: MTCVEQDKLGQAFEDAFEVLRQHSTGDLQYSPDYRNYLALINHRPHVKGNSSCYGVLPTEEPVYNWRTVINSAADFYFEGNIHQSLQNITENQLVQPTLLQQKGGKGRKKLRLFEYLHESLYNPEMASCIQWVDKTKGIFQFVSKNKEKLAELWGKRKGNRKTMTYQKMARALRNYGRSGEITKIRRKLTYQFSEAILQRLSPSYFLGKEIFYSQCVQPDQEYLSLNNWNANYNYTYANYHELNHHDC
The following applies: protein: recombinant; tags: N-terminal GST; dsDNA, one strand shown. The procedure, abridged: as §1

For another experiment, the target named is ELF4 (Homo sapiens, UniProt Q99607 1-663). The following applies: protein: recombinant; tags: N-terminal GST; dsDNA, one strand shown. In outline: as §1
The target in a further experiment is T3, ELK4 (Homo sapiens, UniProt P28324-2 1-405).
T3 sequence: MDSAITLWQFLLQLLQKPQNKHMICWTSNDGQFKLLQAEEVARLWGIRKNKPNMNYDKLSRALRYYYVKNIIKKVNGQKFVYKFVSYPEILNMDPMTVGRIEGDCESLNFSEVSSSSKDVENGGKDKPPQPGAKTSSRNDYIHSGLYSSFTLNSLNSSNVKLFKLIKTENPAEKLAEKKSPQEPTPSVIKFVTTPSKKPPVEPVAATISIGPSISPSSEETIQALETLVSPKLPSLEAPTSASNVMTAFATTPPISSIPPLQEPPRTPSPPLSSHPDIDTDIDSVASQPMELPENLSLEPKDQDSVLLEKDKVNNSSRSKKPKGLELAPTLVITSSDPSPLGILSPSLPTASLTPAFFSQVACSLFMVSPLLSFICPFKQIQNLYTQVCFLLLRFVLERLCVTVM
Particulars: protein: recombinant; tags: N-terminal GST; dsDNA, one strand shown. In outline:
as §1

In another experiment the target is T4, ETV2 (Homo sapiens, UniProt O00321 1-342).
T4 sequence: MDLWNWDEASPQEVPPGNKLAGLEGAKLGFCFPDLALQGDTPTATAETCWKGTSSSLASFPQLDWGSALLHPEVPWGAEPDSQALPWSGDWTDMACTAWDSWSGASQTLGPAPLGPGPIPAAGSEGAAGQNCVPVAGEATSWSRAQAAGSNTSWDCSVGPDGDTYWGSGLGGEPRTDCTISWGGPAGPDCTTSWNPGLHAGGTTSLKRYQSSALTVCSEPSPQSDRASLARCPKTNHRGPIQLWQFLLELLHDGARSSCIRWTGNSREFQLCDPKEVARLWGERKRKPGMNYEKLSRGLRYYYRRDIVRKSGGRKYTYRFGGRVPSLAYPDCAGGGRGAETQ
The following applies: protein: recombinant; tags: N-terminal GST; dsDNA, one strand shown. In outline:
as §1

The next experiment addresses T5, ELF3 (Homo sapiens, UniProt P78545 1-371).
T5 sequence: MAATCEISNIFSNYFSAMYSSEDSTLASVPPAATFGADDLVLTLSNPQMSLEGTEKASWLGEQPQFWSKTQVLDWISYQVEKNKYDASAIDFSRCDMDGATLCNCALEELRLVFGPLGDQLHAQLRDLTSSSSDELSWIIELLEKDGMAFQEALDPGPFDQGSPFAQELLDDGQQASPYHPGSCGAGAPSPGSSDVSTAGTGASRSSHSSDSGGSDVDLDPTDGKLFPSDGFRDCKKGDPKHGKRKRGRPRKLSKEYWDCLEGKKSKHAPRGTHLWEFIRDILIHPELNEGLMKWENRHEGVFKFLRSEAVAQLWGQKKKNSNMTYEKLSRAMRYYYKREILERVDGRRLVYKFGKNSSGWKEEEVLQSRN
Particulars: protein: recombinant; tags: N-terminal GST; dsDNA, one strand shown. The procedure, abridged:
as §1

The next experiment has as its target CRX (Homo sapiens, UniProt O43186 1-299). The following applies: protein: recombinant; tags: N-terminal GST; dsDNA, one strand shown. The procedure, abridged: as §1
For the next experiment, the target named is ETV1 (Homo sapiens, UniProt P50549 1-477). Particulars: protein: recombinant; tags: N-terminal GST; dsDNA, one strand shown. The procedure, abridged:
as §1

Another experiment addresses T6, ERF (Homo sapiens, UniProt P50548 1-548).
T6 sequence: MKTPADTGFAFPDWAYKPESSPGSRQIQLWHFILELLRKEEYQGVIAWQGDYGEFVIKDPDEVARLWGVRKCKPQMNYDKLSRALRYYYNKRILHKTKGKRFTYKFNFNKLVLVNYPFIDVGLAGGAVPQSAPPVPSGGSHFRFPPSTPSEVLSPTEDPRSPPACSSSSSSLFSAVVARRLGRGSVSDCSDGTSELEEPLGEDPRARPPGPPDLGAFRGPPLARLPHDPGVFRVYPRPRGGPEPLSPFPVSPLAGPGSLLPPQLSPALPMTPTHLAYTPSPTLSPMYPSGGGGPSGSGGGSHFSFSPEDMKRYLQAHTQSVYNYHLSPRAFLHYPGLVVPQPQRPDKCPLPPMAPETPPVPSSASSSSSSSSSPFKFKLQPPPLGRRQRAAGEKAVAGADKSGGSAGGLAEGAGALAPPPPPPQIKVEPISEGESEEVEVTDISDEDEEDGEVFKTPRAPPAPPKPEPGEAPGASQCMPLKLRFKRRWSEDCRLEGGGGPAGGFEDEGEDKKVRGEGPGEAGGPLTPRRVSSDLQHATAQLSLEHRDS
The following applies: protein: recombinant; tags: N-terminal GST; dsDNA, one strand shown. In outline:
as §1

The target of another experiment is T7, ETV3L (Homo sapiens, UniProt Q6ZN32 1-361).
T7 sequence: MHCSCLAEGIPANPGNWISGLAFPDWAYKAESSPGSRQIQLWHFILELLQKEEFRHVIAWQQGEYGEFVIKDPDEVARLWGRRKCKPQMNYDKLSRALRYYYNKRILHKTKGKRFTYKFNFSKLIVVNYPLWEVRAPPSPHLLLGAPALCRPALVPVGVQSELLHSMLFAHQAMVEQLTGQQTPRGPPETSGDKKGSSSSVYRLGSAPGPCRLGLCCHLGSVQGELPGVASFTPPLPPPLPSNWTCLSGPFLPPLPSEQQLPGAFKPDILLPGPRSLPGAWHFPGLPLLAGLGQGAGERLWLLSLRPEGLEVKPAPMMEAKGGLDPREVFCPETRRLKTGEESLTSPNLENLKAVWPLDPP
The following applies: protein: recombinant; tags: N-terminal GST; dsDNA, one strand shown. The procedure, abridged:
as §1

The target of another experiment is T8, ETS2 (Homo sapiens, UniProt P15036 1-469).
T8 sequence: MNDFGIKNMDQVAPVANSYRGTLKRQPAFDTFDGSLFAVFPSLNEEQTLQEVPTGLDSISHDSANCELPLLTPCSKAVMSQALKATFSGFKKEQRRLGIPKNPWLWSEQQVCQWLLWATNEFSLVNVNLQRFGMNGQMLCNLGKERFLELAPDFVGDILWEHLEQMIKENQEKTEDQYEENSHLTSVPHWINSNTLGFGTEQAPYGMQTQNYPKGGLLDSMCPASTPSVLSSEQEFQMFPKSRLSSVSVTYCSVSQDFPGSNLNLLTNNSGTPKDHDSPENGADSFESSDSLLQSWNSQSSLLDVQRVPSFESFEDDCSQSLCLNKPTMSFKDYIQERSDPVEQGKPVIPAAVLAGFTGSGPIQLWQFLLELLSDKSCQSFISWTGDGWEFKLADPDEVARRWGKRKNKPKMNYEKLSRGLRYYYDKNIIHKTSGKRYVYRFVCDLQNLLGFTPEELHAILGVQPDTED
The following applies: protein: recombinant; tags: N-terminal GST; dsDNA, one strand shown. In outline: as §1

The next experiment has as its target T9, SPDEF (Homo sapiens, UniProt O95238 1-335).
T9 sequence: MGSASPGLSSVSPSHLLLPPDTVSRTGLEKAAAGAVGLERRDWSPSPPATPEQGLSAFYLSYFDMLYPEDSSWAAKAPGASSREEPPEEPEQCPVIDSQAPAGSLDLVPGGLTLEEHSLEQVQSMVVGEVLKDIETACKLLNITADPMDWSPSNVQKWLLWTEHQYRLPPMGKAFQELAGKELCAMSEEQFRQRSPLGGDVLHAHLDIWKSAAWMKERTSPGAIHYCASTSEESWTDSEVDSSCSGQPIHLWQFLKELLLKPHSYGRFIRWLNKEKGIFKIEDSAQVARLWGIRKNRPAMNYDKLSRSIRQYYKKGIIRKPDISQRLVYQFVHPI
Particulars: protein: recombinant; tags: N-terminal GST; dsDNA, one strand shown. In outline:
as §1

In another experiment the target is T10, ETV7 (Homo sapiens, UniProt Q9Y603 1-341).
T10 sequence: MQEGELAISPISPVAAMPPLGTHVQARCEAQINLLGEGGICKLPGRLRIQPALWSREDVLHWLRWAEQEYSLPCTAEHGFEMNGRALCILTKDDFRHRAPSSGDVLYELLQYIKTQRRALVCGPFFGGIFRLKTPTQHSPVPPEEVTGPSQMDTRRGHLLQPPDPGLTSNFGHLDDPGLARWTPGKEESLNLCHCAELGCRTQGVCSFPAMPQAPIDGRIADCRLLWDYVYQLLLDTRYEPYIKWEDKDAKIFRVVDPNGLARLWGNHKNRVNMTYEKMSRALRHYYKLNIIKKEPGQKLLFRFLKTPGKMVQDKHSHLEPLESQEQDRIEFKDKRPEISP
Particulars: protein: recombinant; tags: N-terminal GST; dsDNA, one strand shown. The procedure, abridged: as §1

Another experiment concerns the target T11, ELF5 (Homo sapiens, UniProt Q9UKW6-2 1-255).
T11 sequence: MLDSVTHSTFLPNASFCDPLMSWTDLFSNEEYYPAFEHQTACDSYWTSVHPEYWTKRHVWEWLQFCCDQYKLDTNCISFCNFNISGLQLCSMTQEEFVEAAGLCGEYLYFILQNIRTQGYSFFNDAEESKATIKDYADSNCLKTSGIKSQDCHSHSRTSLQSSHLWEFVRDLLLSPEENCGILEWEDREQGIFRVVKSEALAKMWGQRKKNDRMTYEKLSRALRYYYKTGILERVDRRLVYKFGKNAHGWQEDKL
The following applies: protein: recombinant; tags: N-terminal GST; dsDNA, one strand shown. In outline:
as §1

Another experiment addresses T12, ETV3 (Homo sapiens, UniProt P41162-2 1-143).
T12 sequence: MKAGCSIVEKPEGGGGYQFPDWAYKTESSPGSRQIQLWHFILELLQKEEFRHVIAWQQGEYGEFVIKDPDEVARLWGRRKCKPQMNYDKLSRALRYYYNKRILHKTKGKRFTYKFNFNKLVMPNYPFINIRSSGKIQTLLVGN
The following applies: protein: recombinant; tags: N-terminal GST; dsDNA, one strand shown. In outline:
as §1

Another experiment deals with ETV6 (Homo sapiens, UniProt P41212 1-452). The following applies: protein: recombinant; tags: N-terminal GST; dsDNA, one strand shown. The procedure, abridged: as §1
Chain of ETV6 (P41212 whole entry): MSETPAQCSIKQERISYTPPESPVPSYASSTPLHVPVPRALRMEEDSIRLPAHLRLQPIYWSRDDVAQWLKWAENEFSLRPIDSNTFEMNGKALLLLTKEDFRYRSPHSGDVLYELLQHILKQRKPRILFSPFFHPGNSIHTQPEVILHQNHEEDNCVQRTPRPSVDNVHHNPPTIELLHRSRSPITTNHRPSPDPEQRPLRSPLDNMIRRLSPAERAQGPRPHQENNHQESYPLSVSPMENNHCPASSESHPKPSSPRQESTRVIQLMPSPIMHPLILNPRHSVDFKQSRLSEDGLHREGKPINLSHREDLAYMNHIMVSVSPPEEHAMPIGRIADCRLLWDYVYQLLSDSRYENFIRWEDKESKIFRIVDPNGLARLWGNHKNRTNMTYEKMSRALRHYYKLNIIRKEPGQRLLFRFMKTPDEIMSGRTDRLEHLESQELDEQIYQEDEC

Chain of CRX (O43186 whole entry): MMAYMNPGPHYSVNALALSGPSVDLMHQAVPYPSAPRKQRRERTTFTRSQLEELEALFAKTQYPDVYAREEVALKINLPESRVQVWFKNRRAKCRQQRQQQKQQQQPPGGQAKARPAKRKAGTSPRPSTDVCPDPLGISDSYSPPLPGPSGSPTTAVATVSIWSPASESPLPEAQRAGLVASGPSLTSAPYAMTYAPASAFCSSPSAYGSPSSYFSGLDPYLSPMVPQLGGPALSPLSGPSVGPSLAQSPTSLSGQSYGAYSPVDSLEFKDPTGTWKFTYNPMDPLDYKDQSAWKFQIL
Chain of HSF1 (Q00613 whole entry): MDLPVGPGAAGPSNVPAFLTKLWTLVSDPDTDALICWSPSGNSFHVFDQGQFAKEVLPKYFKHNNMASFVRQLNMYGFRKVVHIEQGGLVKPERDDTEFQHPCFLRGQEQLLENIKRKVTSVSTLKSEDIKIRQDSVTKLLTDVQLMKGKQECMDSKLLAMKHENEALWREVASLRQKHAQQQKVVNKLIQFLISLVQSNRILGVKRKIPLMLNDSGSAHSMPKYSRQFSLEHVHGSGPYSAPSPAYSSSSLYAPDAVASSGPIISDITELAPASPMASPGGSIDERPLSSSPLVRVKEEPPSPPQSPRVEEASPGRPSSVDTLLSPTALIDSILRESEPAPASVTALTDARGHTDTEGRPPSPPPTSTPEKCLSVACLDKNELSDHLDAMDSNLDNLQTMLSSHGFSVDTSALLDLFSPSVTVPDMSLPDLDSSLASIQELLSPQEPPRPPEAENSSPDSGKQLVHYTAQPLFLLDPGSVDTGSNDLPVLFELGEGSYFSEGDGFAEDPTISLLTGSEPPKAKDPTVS
Chain of ETV1 (P50549 whole entry): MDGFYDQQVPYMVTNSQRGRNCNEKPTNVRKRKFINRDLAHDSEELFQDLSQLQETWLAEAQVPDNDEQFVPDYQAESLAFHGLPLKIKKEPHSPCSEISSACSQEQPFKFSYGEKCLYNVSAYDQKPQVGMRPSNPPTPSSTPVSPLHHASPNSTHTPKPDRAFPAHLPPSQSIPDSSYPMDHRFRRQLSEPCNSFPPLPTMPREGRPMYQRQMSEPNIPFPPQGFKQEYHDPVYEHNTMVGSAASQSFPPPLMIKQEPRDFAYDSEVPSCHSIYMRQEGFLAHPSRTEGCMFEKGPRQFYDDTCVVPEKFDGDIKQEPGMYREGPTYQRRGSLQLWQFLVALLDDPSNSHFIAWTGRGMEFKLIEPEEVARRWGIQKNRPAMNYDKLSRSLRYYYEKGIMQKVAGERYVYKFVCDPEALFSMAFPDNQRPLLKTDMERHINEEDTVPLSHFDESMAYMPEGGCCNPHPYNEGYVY
Chain of ELF4 (Q99607 whole entry): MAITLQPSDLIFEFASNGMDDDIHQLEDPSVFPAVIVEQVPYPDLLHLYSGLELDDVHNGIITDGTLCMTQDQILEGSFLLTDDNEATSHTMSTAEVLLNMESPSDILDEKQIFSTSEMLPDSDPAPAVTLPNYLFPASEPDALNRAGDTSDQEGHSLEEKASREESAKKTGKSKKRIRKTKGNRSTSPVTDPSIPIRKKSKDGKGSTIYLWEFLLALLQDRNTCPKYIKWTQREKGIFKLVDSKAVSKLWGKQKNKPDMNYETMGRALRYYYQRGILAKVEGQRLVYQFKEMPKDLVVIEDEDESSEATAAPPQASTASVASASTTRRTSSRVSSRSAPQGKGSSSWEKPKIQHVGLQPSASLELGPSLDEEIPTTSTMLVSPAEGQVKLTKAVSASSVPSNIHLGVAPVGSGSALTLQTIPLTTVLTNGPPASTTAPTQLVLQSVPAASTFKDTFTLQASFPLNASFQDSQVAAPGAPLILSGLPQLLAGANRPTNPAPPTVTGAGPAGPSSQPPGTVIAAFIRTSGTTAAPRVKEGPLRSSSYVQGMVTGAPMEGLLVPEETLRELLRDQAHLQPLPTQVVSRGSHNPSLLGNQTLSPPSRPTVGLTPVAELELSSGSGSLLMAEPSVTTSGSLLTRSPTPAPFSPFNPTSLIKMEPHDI
Chain of ETV5 (P41161 whole entry): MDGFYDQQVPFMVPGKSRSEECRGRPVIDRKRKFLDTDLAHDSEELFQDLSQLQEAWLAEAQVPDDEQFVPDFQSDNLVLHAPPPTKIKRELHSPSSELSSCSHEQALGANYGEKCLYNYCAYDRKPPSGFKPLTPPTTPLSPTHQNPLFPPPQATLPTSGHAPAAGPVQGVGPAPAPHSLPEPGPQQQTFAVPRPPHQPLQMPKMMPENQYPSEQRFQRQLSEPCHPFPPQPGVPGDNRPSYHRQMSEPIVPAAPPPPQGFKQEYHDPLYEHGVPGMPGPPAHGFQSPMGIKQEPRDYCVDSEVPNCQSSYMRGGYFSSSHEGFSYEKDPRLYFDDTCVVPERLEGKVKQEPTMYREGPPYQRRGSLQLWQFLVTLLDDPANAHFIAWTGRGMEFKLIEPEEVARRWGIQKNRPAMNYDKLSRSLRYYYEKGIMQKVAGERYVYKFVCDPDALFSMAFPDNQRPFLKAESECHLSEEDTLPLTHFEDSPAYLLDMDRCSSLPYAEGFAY

Regarding TGCCTC, the binding signal is 1.32 fold enrichment (6-mer frequency, TF over GST control) with FEV; 1.37 fold enrichment (6-mer frequency, TF over GST control) in the experiment with ETV5; 1.14 fold enrichment (6-mer frequency, TF over GST control) in the experiment with HSF1; 1.4 fold enrichment (6-mer frequency, TF over GST control) with SPIC; 1.34 fold enrichment (6-mer frequency, TF over GST control) with ELF4; 1.28 fold enrichment (6-mer frequency, TF over GST control) with ELK4. For the same sequence, the binding signal with ETV2 is 1.3 fold enrichment (6-mer frequency, TF over GST control); in the experiment with ELF3, 1.52 fold enrichment (6-mer frequency, TF over GST control); with CRX, 1.06 fold enrichment (6-mer frequency, TF over GST control); with ETV1, 1.24 fold enrichment (6-mer frequency, TF over GST control); with ERF, 1.4 fold enrichment (6-mer frequency, TF over GST control); with ETV3L, 1.32 fold enrichment (6-mer frequency, TF over GST control). Moreover, the binding signal is 1.22 fold enrichment (6-mer frequency, TF over GST control) with ETS2; 1.39 fold enrichment (6-mer frequency, TF over GST control) in the experiment with SPDEF; 1.35 fold enrichment (6-mer frequency, TF over GST control) with ETV7; 1.4 fold enrichment (6-mer frequency, TF over GST control) in the experiment with ELF5; 1.39 fold enrichment (6-mer frequency, TF over GST control) with ETV3; 1.36 fold enrichment (6-mer frequency, TF over GST control) with ETV6.
